Measurements as given in PubChem BioAssay (NCATS).
Records with an inconclusive call do not appear. Calls of active or inactive are those of the source. The call rests on the fitted dose curve; in most records, active means well fitted inhibition curve with a large enough effect; inconclusive means small, poorly fitted or top-dose-only effect; inactive means flat fitted curve, though single readings scatter.

Key:
Test in all cases: Cytotoxic Profiling of Annotated Libraries Using Quantitative High-Throughput Screening (AID 1296008); further: nearly all actives have a fitted effect of over 60% in size
Settings in all cases: Five cell lines viability, CellTiter-Glo ATP luminescence, 48-72 h; max response: hits give low values
CRL-7250 = system: CRL-7250
Procedure, shortened: (§1)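 Cytotoxicity was measured as CellTiter-Glo ATP luminescence, read after 10 min at room temperature. Compound treatment of the cells lasted 48 or 72 hr at 37 degrees Celsius in a qHTS format.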

HEK293 = system: HEK293
Procedure, shortened: as §1

HaCat = system: HaCat
Procedure, shortened: as §1

KB-3-1 = system: KB-3-1
Procedure, shortened: as §1

NIH3T3 = system: NIH3T3
Procedure, shortened: as §1

Measured: max response
On the % scale 0 is the no-effect control and ±100 the full control effect.

CC1CCC2C(C(=O)O)=CC3C(O)C(C)(C)CC123 (stereo not given)
inactive: CRL-7250 -11.2% | HEK293 | HaCat | KB-3-1 | NIH3T3 -3.55%

O=c1c2ccccc2nc2n1CCC2O (stereo not given)
inactive: CRL-7250 | HEK293 | HaCat 4.07% | KB-3-1 | NIH3T3 2.87%

CC1CCC2(C(=O)OC3OC(CO)C(O)C(O)C3O)CCC3(C(=O)O)C(=CCC4C5(C)CCC(OC6OC(C)C(O)C(O)C6O)C(C)(C)C5CCC43C)C2C1C (stereo not given)
inactive: CRL-7250 1.53% | HEK293 | HaCat | KB-3-1 | NIH3T3 4.68%

C=C1CCC2C(C)(CO[C@@H]3O[C@H](CO)[C@@H](O)[C@H](O)[C@H]3O)C(O)CCC2(C)C1C(=O)CC1=CCOC1=O (stereo not given in full)
inactive: CRL-7250 -10.6% | HEK293 | HaCat | KB-3-1 4.59% | NIH3T3 1.1%

OC[C@H]1O[C@@H](OC(CCCCc2ccc(O)cc2)CCc2ccc(O)cc2)[C@H](O[C@@H]2OC[C@](O)(CO)[C@H]2O)[C@@H](O)[C@@H]1O (stereo not given in full)
inactive: CRL-7250 3.53% | HEK293 | HaCat | KB-3-1 | NIH3T3 2.54%

CC1(C)CCCC2(C)C1C(O)C=C(CO)C2(O)C(=O)O (stereo not given)
inactive: CRL-7250 3.48% | HEK293 | HaCat -13.1% | KB-3-1 3.33% | NIH3T3 3.08%

COC(=O)C1=CO[C@@H](O[C@@H]2O[C@H](CO)[C@@H](O)[C@H](O)[C@H]2O)[C@@H]2[C@@](C)(O)[C@@H](O)C[C@]12O
inactive: CRL-7250 -11.5% | HEK293 | HaCat 3.45% | KB-3-1 1.93% | NIH3T3 -0.0114%

CC1=C(CC(=O)O)c2cc(F)ccc2C1=Cc1ccc(S(C)(=O)=O)cc1
inactive: CRL-7250 | HEK293 | HaCat -6.44% | KB-3-1 | NIH3T3 4%

C=C(C)C(C)C1OC23CC4(CO2)C(CCC2C5(C)CCC(OC6OCC(O)C(OC7OC(CO)C(O)C(OC8OCC(O)C(O)C8O)C7O)C6OC6OC(CO)C(O)C6O)C(C)(C)C5CCC24C)C3C(C)(O)C1OC(C)=O (stereo not given)
inactive: CRL-7250 -0.008% | HEK293 | HaCat | KB-3-1 6.52% | NIH3T3 -2.26%

CC(=O)OC(CSC1CCC(=O)OC(C)CCC(=O)C1)C(=O)O (stereo not given)
inactive: CRL-7250 -6.05% | HEK293 | HaCat | KB-3-1 | NIH3T3

CC1(C)NC2N(C1=O)c1ccccc1C2(O)CC(C(=O)O)n1cnc2ccccc2c1=O (stereo not given)
inactive: CRL-7250 | HEK293 | HaCat -3.78% | KB-3-1 | NIH3T3 -5.13%

CC(=O)O[C@@H]1[C@H]2[C@@H](OC(=O)c3ccccc3)[C@@H](C)C[C@]2(O)[C@H](OC(C)=O)[C@@]2(C)[C@@H]3CC(C)(C)C(=O)[C@]3(OC(C)=O)C[C@@]12C
inactive: CRL-7250 | HEK293 | HaCat | KB-3-1 | NIH3T3 4.53%

O=C(O)CCc1cc2ccoc2cc1O[C@@H]1O[C@H](CO[C@@H]2OC[C@](O)(CO)[C@H]2O)[C@@H](O)[C@H](O)[C@H]1O
inactive: CRL-7250 -5.99% | HEK293 | HaCat | KB-3-1 9.81% | NIH3T3 -2.27%

C=C1CC[C@H]2[C@@H](/C=C(\C)C(=O)[C@@]3(OC(C)=O)C[C@H](C)[C@H](OC(C)=O)[C@@H]3[C@H]1OC(C)=O)C2(C)C
inactive: all assays above

CC(=O)NC(CCC(=O)O)C(=O)NCCc1ccc(O)cc1 (stereo not given)
inactive: all assays above

CC1NC(=O)C(Cc2c[nH]c3ccccc23)NC1=O (stereo not given)
inactive: CRL-7250 2.89% | HEK293 | HaCat 2.4% | KB-3-1 6.79% | NIH3T3 2.54%

CCOC(=O)c1c(C)nn(-c2cccc([N+](=O)[O-])c2)c1C
inactive: CRL-7250 -7.75% | HEK293 | HaCat | KB-3-1 0.772% | NIH3T3 3.21%

Cc1cc(C)c(S(=O)(=O)N(Cc2ccc(-c3cccc(S(C)(=O)=O)c3)cc2)Cc2ccc(C(F)(F)F)o2)c(C)c1
inactive: CRL-7250 -5.2% | HEK293 | HaCat 2.94% | KB-3-1 -6.43% | NIH3T3

CC1(C)C(O)CCC2(C)C1C(O)C=C1COC(=O)C12O (stereo not given)
inactive: CRL-7250 2.08% | HEK293 | HaCat | KB-3-1 5.78% | NIH3T3 0.735%

O=C1NC(Cc2ccc(O)cc2)C(=O)N2CCCC12 (stereo not given)
inactive: CRL-7250 -11.1% | HEK293 | HaCat -15.4% | KB-3-1 8.78% | NIH3T3 -0.188%
